Data taken from PubChem BioAssay AID624405 (Broad Institute, 2012).
Hit rate of the full screen: of about 1,900 compounds, about 250 (13%) were called active. Another 4% or so got no clear call; they are omitted.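 The calls were made as follows: active = fitted curve reaches 40% rescue activity at or below the top valid dose, in every test run; inconclusive = test runs disagree, some active and some inactive; inactive = every run misses the threshold or moves the wrong way.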 The list is a sample of the results. Entries with a potency or affinity are not part of this list.

test: suppressors of statin myotoxicity in myotubes, dose response, cell-based, C2C12 myotubes, ATP luminescence, cherry pick (AID 624405); conditions: C2C12 myotubes + simvastatin, 48 h, scaled: DMSO wells 0, geranylgeraniol wells 100; series mostly up to 19.5 µM;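 also: myotubes are challenged with simvastatin at 10 µM to lower ATP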

| SMILES | outcome |
| --- | --- |
| COc1ccc(CCNC2CCN(C)CC2)cc1OC | inactive |
| Cc1[nH]c2ccccc2c(=O)c1SC(F)(F)C(F)C(F)(F)F (stereo not given) | inactive |
| Cc1ccc(CC2CC(=O)N(CCc3ccc4c(c3)OCO4)C2=O)cc1 (stereo not given) | inactive |
| COc1ccc(NC(=O)N(C)C[C@H]2Oc3ccc(NC(=O)Cn4cnnn4)cc3C(=O)N([C@H](C)CO)C[C@H]2C)cc1 | inactive |
| C[C@@H]1CN([C@H](C)CO)C(=O)Cc2cc(NC(=O)Cc3cn(C)c4ccccc34)ccc2O[C@H]1CN(C)Cc1ccc(C(F)(F)F)cc1 | inactive |
| COc1cc2c3c(c1)C1(C(=O)N3C(C)(C)C=C2C)C(C#N)=C(N)Oc2cc(C)oc(=O)c21 (stereo not given) | inactive |
| COc1ccc(CCN2C(=O)C3C(C2=O)C2C=CC3C23CC3)cc1OC (stereo not given) | inactive |
| C[C@@H]1CCCCO[C@@H](CN(C)Cc2ccc(Cl)c(Cl)c2)[C@@H](C)CN([C@H](C)CO)C(=O)c2cc(NC(=O)Cc3ccccc3)ccc2O1 | inactive |
| Cc1ccc(CSCC(=O)Nc2ccc3c(c2)OCO3)cc1 | inactive |
| COc1ccc(-n2c(SCC(=O)Nc3ccc4c(c3)OCO4)nc3ccccc3c2=O)cc1 | inactive |
| C[C@@H]1CN([C@H](C)CO)C(=O)c2cccc(NC(=O)Nc3ccc(F)cc3)c2O[C@H]1CN(C)Cc1ccccc1 | inactive |
| O=C(NC1CCCC1)C(c1ccsc1)N(Cc1ccco1)C(=O)Cc1cccs1 (stereo not given) | inactive |
| Cc1ccc(C(C(=O)NC2CCCC2)N(Cc2cccs2)C(=O)CNC(=O)c2cccs2)o1 (stereo not given) | inactive |
| Cc1ccc(S(=O)(=O)N(C)C[C@@H]2Oc3ncc(C#Cc4cccc(F)c4)cc3C(=O)N([C@H](C)CO)C[C@@H]2C)cc1 | inactive |
| C[C@@H]1CCCCO[C@@H](CN(C)C(=O)Nc2cccc3ccccc23)[C@@H](C)CN([C@H](C)CO)C(=O)c2cc(NS(=O)(=O)c3ccc(Cl)cc3)ccc2O1 | inactive |
| C[C@H](CO)N1C[C@H](C)[C@@H](CN(C)CC2CCCC2)Oc2ncc(C#Cc3ccncc3)cc2C1=O | inactive |
| C[C@H]1CN([C@@H](C)CO)C(=O)c2cc(C#Cc3cccc(F)c3)cnc2O[C@@H]1CN(C)C(=O)C1CCCCC1 | inactive |
| C[C@H](CO)N1C[C@H](C)[C@H](CN(C)C(=O)Nc2ccc3c(c2)OCO3)Oc2ncc(C#Cc3ccc(F)cc3)cc2C1=O | inactive |
| CC(C)CC#Cc1cnc2c(c1)C(=O)N([C@H](C)CO)C[C@@H](C)[C@H](CN(C)C(=O)Cc1ccccc1)O2 | inactive |
| COc1ccc(C#Cc2cnc3c(c2)C(=O)N([C@H](C)CO)C[C@H](C)[C@H](CN(C)Cc2cccc(C(F)(F)F)c2)O3)cc1OC | inactive |

| SMILES | outcome |
| --- | --- |
| C[C@H](CO)N1C[C@H](C)[C@H](CN(C)C(=O)Nc2cccc3ccccc23)Oc2ncc(C#Cc3ccc(C(F)(F)F)cc3)cc2C1=O | inactive |
| CC(C)CC#Cc1cnc2c(c1)C(=O)N([C@@H](C)CO)C[C@@H](C)[C@H](CN(C)C(=O)Cc1ccccc1)O2 | inactive |
| COc1cccc(-c2cnc3c(c2)C(=O)N([C@H](C)CO)C[C@H](C)[C@H](CN(C)Cc2ccccc2)O3)c1 | inactive |
| Cc1cc2c(cc1C)/C(=C\C(N)=O)NC(C)(C)C2 | inactive |
| COc1cc(C(N)=O)ccc1OCc1ccccc1 | inactive |
| CCN(CC)C(=O)CSc1nnc([C@H](CCSC)NC(=O)OC(C)(C)C)o1 | inactive |
| O=C(NCc1ccccc1)Oc1cccc(Cl)c1 | inactive |
| Cc1cc(NC(=O)c2ccc(Cl)c(S(=O)(=O)N3CCOCC3)c2)no1 | inactive |
| C[C@H]1CN([C@@H](C)CO)C(=O)c2cc(NS(=O)(=O)c3ccc(F)cc3)ccc2O[C@H]1CN(C)Cc1ccc(-c2ccccc2)cc1 | inactive |
| CN1C[C@@H]2[C@H](c3ccccc31)[C@@H](CO)N2Cc1ccccc1 | inactive |
| C[C@@H]1CN([C@@H](C)CO)C(=O)c2cc(NC(=O)c3ccccc3)ccc2O[C@@H](C)CCCCO[C@H]1CN(C)C(=O)CCCN(C)C | inactive |
| C[C@H]1CCCCO[C@H](CN(C)C(=O)Nc2cccc3ccccc23)[C@@H](C)CN([C@@H](C)CO)C(=O)c2cc(NS(=O)(=O)c3ccc(Cl)cc3)ccc2O1 | inactive |
| C[C@@H]1CN([C@H](C)CO)C(=O)c2cc(NC(=O)Nc3ccc(F)cc3)ccc2O[C@@H](C)CCCCO[C@H]1CN(C)S(=O)(=O)c1cccs1 | inactive |
| O=C(CN1CCN(c2ccccn2)CC1)NCCc1ccccc1 | inactive |
| CS(=O)(=O)N(CC(=O)NCc1ccccc1)C1CCCCC1 | inactive |
| CSc1cc(-c2ccc(Cl)cc2)c(C(=O)NC(C)C)s1 | inactive |
| Cc1noc(C)c1NC(=O)Nc1cccc2c1O[C@H](CN(C)Cc1ccc(-c3ccccc3)cc1)[C@@H](C)CN([C@@H](C)CO)C2=O | inactive |
| Cc1noc(C)c1NC(=O)Nc1cccc2c1O[C@@H](CN(C)Cc1ccc(-c3ccccc3)cc1)[C@H](C)CN([C@@H](C)CO)C2=O | inactive |
| COc1ccc(NC(=O)Nc2cccc3c2O[C@@H](CN(C)Cc2ccc(Oc4ccccc4)cc2)[C@@H](C)CN([C@@H](C)CO)C3=O)cc1 | inactive |
| COc1ccc(NC(=O)Nc2cccc3c2O[C@@H](CN(C)Cc2ccc(Oc4ccccc4)cc2)[C@@H](C)CN([C@H](C)CO)C3=O)cc1 | inactive |
